Data taken from PubChem BioAssay (NCATS).
Results filed as inconclusive are left out. The source made the active and inactive calls. Unless noted, calls follow the shape of the dose curve; as a rule, active = well fitted cell-killing curve with a large enough effect; inconclusive = small, poorly fitted or top-dose-only effect; inactive = flat fitted curve, though single readings scatter.

Assays:
[1] = Cell Viability - LYMP2-020 (AID 986);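 also: series mostly up to about 92 µM; cells exposed to compound for 24 h at 37 °C; nearly all actives have a fitted effect of over 55% in size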
Summary of the method: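 Acute cytotoxicity in a human lymphoblastoid line is scored as a concentration-dependent fall in cellular ATP after 24 hr at 37 C in complete medium. The positive control is tetraoctylammonium bromide, and potency is given as Hill-fit AC50.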

[2] = Cell Viability - LYMP2-022 (AID 987);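 also: cells exposed to compound for 24 hr; nearly all actives have a fitted effect of over 55% in size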
Summary of the method: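 Acute toxicity in a human lymphoblastoid line is scored as decreased intracellular ATP after 24 hr compound treatment at 37 C. ATP is measured by CellTiter-Glo luminescence; curves are fitted with the Hill equation to give AC50.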

[3] = Cell Viability - LYMP2-024 (AID 988);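 also: cells exposed to compound for 24 hr at 37 °C; nearly all actives have a fitted effect of over 60% in size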
Summary of the method: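 Acute toxicity is measured as concentration-dependent loss of intracellular ATP in a human lymphoblastoid line treated 24 hours at 37 C. Luciferase luminescence quantifies ATP; AC50 values come from standard Hill-equation modelling.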

[4] = Cell Viability - LYMP2-026 (AID 989);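 also: cells exposed to compound for 24 h at 37 °C; nearly all actives have a fitted effect of over 50% in size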
Summary of the method: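 Concentration-dependent loss of intracellular ATP in human lymphoblastoid cells after 24 hr at 37 C, quantified by luciferase luminescence. AC50 derived from standard Hill equation.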

[5] = Cell Viability - LYMP1-002 - Assay at 24 hr (AID 993)
Summary of the method: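 qHTS, LYMP1-002 lymphoblastoid, 24 h cpd, 37 C, CellTiter-Glo ATP luminescence; AC50 via Hill eq.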

[6] = Cell Viability - LYMP1-002 - Assay at 40 hr (AID 994); also: nearly all actives have a fitted effect of over 60% in size
Summary of the method: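 Viability in the human lymphoblastoid line was measured as intracellular ATP via CellTiter-Glo after 40 hr compound exposure. Tetraoctylammonium bromide served as positive control.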

[7] = qHTS Assay for Identification of Small Molecule Inducers of Hypoxia Response (AID 2120; active = well fitted curve in the direction sought with a large enough effect in the signal ratio, with a control signal flat, not every such curve was filed as active; the % refers to the signal ratio)
Summary of the method: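 Induction of beta-lactamase reporter activity was measured in CellSensor HRE-bla ME-180 cells after 17 h compound treatment at 37 degrees C, using CCF4 substrate and the 460nm/530nm emission ratio to derive AC50 values.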

[8] = molecular target: Estrogen receptor (Homo sapiens) (UniProt P03372); experiment: qHTS assay for small molecule antagonists of estrogen receptor alpha signaling (AID 588513; active = well fitted curve in the direction sought with a large enough effect in the signal ratio, with a control signal flat, not every such curve was filed as active; the % refers to the signal ratio)
Summary of the method: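 Antagonist-mode qHTS in ER-alpha-UAS-bla HEK 293 cells: compound titration, 0.5nM estradiol for 18 h, CCF4 fluorescence, Hill-derived IC50.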

[9] = molecular target: Estrogen receptor (Homo sapiens) (UniProt P03372); experiment: qHTS assay for small molecule agonists of estrogen receptor alpha signaling (AID 588514; calls by dose curve; also: nearly all actives have a fitted effect of over 70% in size)
Summary of the method: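 Reporter-gene assay. […] controls beta-lactamase in HEK 293 GripTite cells; after 18 hrs with compound, CCF4 substrate is added for 2 hrs and fluorescence is read.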

Measured: Potency

Sequence of Estrogen receptor (Homo sapiens) (P03372 whole entry, looked up): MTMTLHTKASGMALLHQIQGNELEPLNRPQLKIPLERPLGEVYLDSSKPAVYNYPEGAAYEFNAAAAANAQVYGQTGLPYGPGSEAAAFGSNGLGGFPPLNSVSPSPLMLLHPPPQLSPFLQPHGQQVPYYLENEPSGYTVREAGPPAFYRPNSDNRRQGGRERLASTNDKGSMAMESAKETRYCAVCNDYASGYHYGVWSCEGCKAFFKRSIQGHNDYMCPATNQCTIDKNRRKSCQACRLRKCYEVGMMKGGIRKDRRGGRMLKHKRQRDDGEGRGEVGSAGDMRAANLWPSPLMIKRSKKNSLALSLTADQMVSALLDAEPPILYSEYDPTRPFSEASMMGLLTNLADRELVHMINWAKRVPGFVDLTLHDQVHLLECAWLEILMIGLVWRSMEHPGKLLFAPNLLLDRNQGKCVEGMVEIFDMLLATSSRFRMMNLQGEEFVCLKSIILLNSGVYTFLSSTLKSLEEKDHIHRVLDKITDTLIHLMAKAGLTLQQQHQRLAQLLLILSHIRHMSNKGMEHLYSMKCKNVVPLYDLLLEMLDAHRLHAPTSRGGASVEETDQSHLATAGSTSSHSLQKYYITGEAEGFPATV

CCNS(=O)(=O)c1ccc(C)cc1
inactive: all assays above

CCCCCCCCC/C=C/CC1CC(=O)OC1=O (stereo not given)
inactive: all assays above

CC/C=C/C#N
inactive: all assays above

CCCCCO
inactive: all assays above

OC1CCCC1
inactive: all assays above

CCCCC(C=O)CC (stereo not given)
not listed: [6]
inactive: all other assays above

COC(=O)CC#N
not listed: [6]
inactive: all other assays above

Cc1ccc(C(C)(C)C)cc1
inactive: all assays above

O=C1CCC(=O)O1
inactive: all assays above

Nc1cc(Cl)c([N+](=O)[O-])cc1O
inactive: all assays above

CN(C)CCCCl
inactive: all assays above

Cc1c(N)cccc1[N+](=O)[O-]
inactive: all assays above

CC(=O)OC(C)C
inactive: all assays above

O=[N+]([O-])c1cccc(Cl)c1
inactive: all assays above

Nc1nc2ccccc2[nH]1
not listed: [6]
inactive: all other assays above

COc1cccc2sc(N)nc12
inactive: all assays above

O=[N+]([O-])c1ccc2nc[nH]c2c1
inactive: all assays above

CC(=O)c1cccc([N+](=O)[O-])c1
inactive: all assays above

Cc1ccccc1C#N
inactive: all assays above

Cc1ccc(C)c(N)c1
inactive: all assays above

Cc1cccc(C(=O)O)c1[N+](=O)[O-]
inactive: all assays above

CCc1ccccc1O
inactive: all assays above

Cc1nc2ccc(Cl)cc2[nH]1
inactive: all assays above

CNc1ccc([N+](=O)[O-])cc1
inactive: all assays above

Clc1cc(Cl)cc(Cl)c1
inactive: all assays above

COc1ccc(N)c(C)c1
inactive: all assays above

CC(C)CCOC(=O)/C=C/c1ccccc1
inactive: all assays above

O=Cc1c(Cl)cccc1Cl
inactive: all assays above

CC(C)(C)c1ccc(OCC2CO2)cc1 (stereo not given)
inactive: all assays above

CC(=O)Nc1ccc(C)cc1
inactive: all assays above

CCCCCCCCCCCCC1CO1 (stereo not given)
inactive: all assays above

FB(F)F
inactive: all assays above

CCCCC(CC)COC(=O)CCCCC(=O)OCC(CC)CCCC (stereo not given)
inactive: all assays above

CC#N
inactive: all assays above

COC(=O)CS
inactive: all assays above

Nc1ccc([N+](=O)[O-])c(N)c1
not listed: [6]
inactive: all other assays above

Cc1ccc(C#N)cc1
inactive: all assays above

C=C(C)C(=O)OCCCCCCCCCC
inactive: all assays above

CCCCC(=O)N(C)C
inactive: all assays above

Cc1ccc(CO)cc1
not listed: [4]
inactive: all other assays above

CCCCN(CCO)CCCC
not listed: [4]
inactive: all other assays above

C(=C/c1ccccc1)/c1ccccc1
not listed: [5]
inactive: all other assays above

C=CCOC(=O)CCCCCCCC
not listed: [5]
inactive: all other assays above

C=C(C)C(=O)OCCCCCC
not listed: [1]
inactive: all other assays above

NC(N)=S
not listed: [5]
inactive: all other assays above

CCCCC(CC)COCC1CO1 (stereo not given)
not listed: [2]
inactive: all other assays above

CCOc1cccc(N)c1
not listed: [2] | [6]
inactive: all other assays above

C=C(C)C1CC=C(C)C(OC(C)=O)C1 (stereo not given)
not listed: [1] | [5]
inactive: all other assays above

COc1ccc(N)c(OC)c1
not listed: [1]
inactive: all other assays above

O=C1OC(=O)c2cc([N+](=O)[O-])ccc21
not listed: [2] | [4]
inactive: all other assays above

CCc1ccccc1
not listed: [2]
inactive: all other assays above

C=CCOC(=O)COCCC(C)C
not listed: [1]
inactive: all other assays above

CCOc1ccccc1N
not listed: [2]
inactive: all other assays above

ClC/C=C/CCl
not listed: [1] | [3]
inactive: all other assays above

CC(=O)c1nccs1
not listed: [1] | [6]
inactive: all other assays above
